{"source": "PubChem BioAssay (EPA / NIEHS)", "note": "“And” between values parts separate entries of the source, which are not always exact repeats. Equal entries are not always repeated. Where a structure was tested more than once in an assay, its records may differ in their call. The source made the active and inactive calls. Rule for the calls: active = hit-call score of the fitted dose curve at least 0.9, where 1 is the maximum; inactive = score below 0.9."}
{"read-out": "Plasminogen activator inhibitor-1 (PAI1), SERPINE1 (gene 5054)", "assay": "BSK_hDFCGF_PAI1: BioMAP Diversity Plus: hDFCGF Assay for Plasminogen activator inhibitor-1 (PAI1) Biomarker Activity (AID 2283066)", "details": "primary human foreskin fibroblasts; actives raise or lower the signal", "method": "BSK_hDFCGF is a cell-based, multiplexed-readout assay that uses foreskin fibroblast, a human skin primary cell, with measurements taken at 24 hours after chemical dosing in a 96-well plate.BSK_hDFCGF_PAI1 is an assay component measured in the BSK_hDFCGF assay. It measures PAI-1 antibody related to regulation of gene expression using ELISA technology.Data from the assay component BSK_hDFCGF_PAI1 was analyzed into 1 assay endpoint. This assay endpoint, BSK_hDFCGF_PAI1, was analyzed with bidirectional fitting relative to DMSO as the negative control and baseline of activity. Using a type of binding reporter, gain or loss-of-signal activity can be used to understand changes in the signaling as they relate to the gene SERPINE1. Furthermore, this assay endpoint can be referred to as a primary readout, because this assay has produced multiple assay endpoints where this one serves a signaling function. To generalize the intended target to other relatable targets, this assay endpoint is annotated to the cytokine intended target family, where the subfamily is plasmogen activator inhibitor.\nThe levels of cell surface (or secreted, indicated by the prefix \"s\") biomarker endpoints were measured by ELISA. Overt cytotoxicity to cells in confluent adherent cultures (all systems other than the BT system) was assessed by measuring total protein levels using sulforhodamine B (SRB) staining in parallel cultures at the time of biomarker measurements, indicated as SRB endpoints. For proliferation assays for adherent cell types, individual cell types are cultured at sub-confluence and relative cell numbers quantified by SRB staining at time points optimized for each system (48 h: 3C and CASM3C systems; 72 h: BT and HDF3CGF systems; 96 h: SAg system). SRB was performed by staining cells with 0.1% SRB after fixation with 10% TCA and reading wells at 560 nm.Viability and proliferation of PBMC (T cells) was quantified by Alamar Blue reduction for the SAg and BT systems. For PBMC viability (referred to as PBMC Cytotoxicity within the assay endpoint names), cells were plated (75,000/well in a 96-well plate) and then chemical samples added for 1 h before addition of activators, SEB and TSST-1 (20 ng/mL final concentration each). Cells were incubated for 90 h. Then, Alamar Blue (20 uL/well) (Invitrogen, Cat DAL1100) was added for 6 h, and the plates were read with a fluorescence microplate reader at 546/580 nm (excitation/emission). For PBMC proliferation, cells were plated and activated as above but incubated for only 16 h prior to addition of Alamar Blue. Plates were read after 6 h."}
{"compound": "COc1nn(CSP(=S)(OC)OC)c(=O)s1", "outcome": "inactive"}
{"compound": "CCC(C)(C)C(=O)OC1=C(c2ccc(Cl)cc2Cl)C(=O)OC12CCCCC2", "AC50": "6.68 µM (active)"}
{"compound": "COC(=O)c1ccccc1S(=O)(=O)NC(=O)N(C)c1nc(C)nc(OC)n1", "outcome": "inactive"}
{"compound": "OCCOc1ccccc1", "outcome": "inactive"}
{"compound": "COc1cc(OC)nc(NC(=O)NS(=O)(=O)c2cc(NC=O)ccc2C(=O)N(C)C)n1", "outcome": "inactive"}
{"compound": "CCc1ccc(C(=O)NN(C(=O)c2cc(C)cc(C)c2)C(C)(C)C)cc1", "outcome": "inactive"}
{"compound": "CCOC1Oc2ccc(OS(C)(=O)=O)cc2C1(C)C", "note": "(stereo not given)", "outcome": "inactive"}
{"compound": "C#CCN1C(=O)COc2cc(F)c(N3C(=O)C4=C(CCCC4)C3=O)cc21", "outcome": "inactive"}
{"compound": "CC(C)(C)C(O)/C(=C\\c1ccc(Cl)cc1Cl)n1cncn1", "note": "(stereo not given)", "AC50": "9.85 µM (active)"}
{"compound": "CCN(CC)C(=O)SCc1ccc(Cl)cc1", "outcome": "inactive"}
{"compound": "O=S(=O)(O)C(F)(F)C(F)(F)C(F)(F)C(F)(F)C(F)(F)C(F)(F)C(F)(F)C(F)(F)F", "AC50": "20 µM (active) and 48.5 µM (active)", "outcome": "inactive"}
{"compound": "O=[N+]([O-])/N=C1\\NCCN1Cc1ccc(Cl)nc1", "outcome": "inactive"}
{"compound": "N#Cc1c(Cl)c(Cl)c(Cl)c(C#N)c1Cl", "AC50": "0.615 µM (active)"}
{"compound": "CCOc1nc(NC)nc(NC(=O)NS(=O)(=O)c2ccccc2C(=O)OC)n1", "AC50": "5.36 µM (active)"}
{"compound": "O=C(NC(=O)c1c(F)cccc1F)Nc1ccc(OC(F)(F)C(F)OC(F)(F)F)c(Cl)c1", "note": "(stereo not given)", "outcome": "inactive"}
{"compound": "Clc1ccccc1-c1nnc(-c2ccccc2Cl)nn1", "outcome": "inactive"}
{"compound": "CCCN(CCOc1c(Cl)cc(Cl)cc1Cl)C(=O)n1ccnc1", "AC50": "23.9 µM (active)"}
{"compound": "CCOCN(C(=O)CCl)c1c(C)cccc1CC", "AC50": "21.8 µM (active)"}
{"compound": "CNC(=O)CSP(=S)(OC)OC", "outcome": "inactive"}
{"compound": "Cc1[nH]c(=O)n(C(C)(C)C)c(=O)c1Cl", "outcome": "inactive"}
{"compound": "CC(C)OC(=O)Nc1cccc(Cl)c1", "outcome": "inactive"}
{"compound": "O=C(O)CCCOc1ccc(Cl)cc1Cl", "outcome": "inactive"}
{"compound": "CC1(c2ccc(Oc3ccccc3)cc2)OC(=O)N(Nc2ccccc2)C1=O", "note": "(stereo not given)", "outcome": "inactive"}
{"compound": "CCC(C)Nc1c([N+](=O)[O-])cc(C(C)(C)C)cc1[N+](=O)[O-]", "note": "(stereo not given)", "AC50": "5.08 µM (active)"}
{"compound": "CCCN(CCC)c1c([N+](=O)[O-])cc(C(F)(F)F)cc1[N+](=O)[O-]", "AC50": "29.4 µM (active)"}
{"compound": "CN1CSC(=S)N(C)C1", "AC50": "24.2 µM (active)"}
{"compound": "CCS(=O)(=O)c1cccnc1S(=O)(=O)NC(=O)Nc1nc(OC)cc(OC)n1", "outcome": "inactive"}
{"compound": "O=C(O)COc1ccc(Cl)cc1Cl", "outcome": "inactive"}
{"compound": "O=C(O)C(F)(F)C(F)(F)C(F)(F)C(F)(F)C(F)(F)C(F)(F)C(F)(F)F", "outcome": "inactive"}
{"compound": "Oc1ccc(Cl)cc1Cc1ccccc1", "AC50": "24.5 µM (active) [middle of 6 runs]"}
{"compound": "COP(=S)(OC)Oc1ccc([N+](=O)[O-])cc1", "AC50": "6.41 µM (active)"}
{"compound": "COP(=S)(OC)Oc1ccc(SC)c(C)c1", "outcome": "inactive"}
{"compound": "COC(=O)c1ccccc1CS(=O)(=O)NC(=O)Nc1nc(OC)cc(OC)n1", "outcome": "inactive"}
{"compound": "O=C1c2ccccc2C(=O)N1SC(Cl)(Cl)Cl", "outcome": "inactive"}
{"compound": "CC(C)(C)C(O)C(Oc1ccc(Cl)cc1)n1cncn1", "note": "(stereo not given)", "outcome": "inactive"}
{"compound": "CC1(C)C(C=C(Cl)Cl)C1C(=O)OC(C#N)c1ccc(F)c(Oc2ccccc2)c1", "note": "(stereo not given)", "outcome": "inactive"}
{"compound": "CNC(=O)Oc1cccc(N=CN(C)C)c1", "outcome": "inactive"}
{"compound": "CNC(=O)Oc1ccccc1OC(C)C", "outcome": "inactive"}
{"compound": "CC(C)N(C(=O)COc1nnc(C(F)(F)F)s1)c1ccc(F)cc1", "outcome": "inactive"}
